Source: PubChem BioAssay
SMN2 splice enh: SMN2 splice variant enhancement. HEK293 SMN2-luciferase splicing reporter, luminescence, 30-36 h. Potency, µM (top dose mostly 46.1 µM), hits mostly activators. 2.8% of 210,000 active. AID 1458; further: nearly all actives have a fitted effect of over 55% in size
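HEK293 cells carry an SMN2 […]–luciferase reporter in which exon 7 inclusion puts luciferase in frame. Cells were plated 10-12 h before compound addition, then incubated 30-36 h at 37C. ONE-Glo luminescence was read; sodium butyrate at 4.5 mM final served as control.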
ELG1 genotoxic: inducers of genotoxicity in HEK293T ELG1-luciferase cells | HEK293T ELG1-luciferase reporter, luminescence, 16 h | Potency, µM (series often up to 46 µM), actives largely listed as activators | 1.3% of 330,000 active | AID 504466; further: nearly all actives have a fitted effect of over 60% in size
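Reporter readout depends on ELG1 protein level, which increases with genetic stress. After 16 hr compound exposure at 37 °C, luciferase activity was quantified using ONE-Glo.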
NPC1 prom act: activators of NPC1 promoter; Huh7 NPC1 promoter luciferase reporter, 24 h; Potency, µM (series often up to 9.22 µM), usual class: activators; 2.4% of 320,000 active; further: nearly all actives have a fitted effect of over 60% in size
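NPC1 promoter–luciferase Huh7 cells; 24 h compound; luminescence.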
ELG1 DNA repair: ELG1-dependent DNA repair inhibition. 2.3% of 330,000 active. Potency, µM (series often up to 46.1 µM), most hits filed as inhibitors. HEK293T ELG1-luciferase reporter, luminescence, 16 h; DNA damage induced by 5-fluorouridine; further: nearly all actives have a fitted effect of over 55% in size
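Cells (2,000 per well) received 5-fluorouridine plus test compound or DMSO and were incubated 16 hr at 37 °C, 5% CO2. Luciferase activity was read by luminescence 30 min after ONE-Glo addition; signal suppression marked inhibition of damage-induced ELG1 function.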
Rab9 prom act: Rab9 promoter activation; Huh7 Rab9 promoter-luciferase reporter, luminescence, 24 h; Potency, µM (highest dose often 9.22 µM), usual class: activators; 2.8% of 320,000 active; AID 485297; further: nearly all actives have a fitted effect of over 60% in size
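Luciferase signal after 10 min detection reagent at ambient indicates Rab9 promoter upregulation; stably transfected Huh7 cells were treated 24 h with compound in DMSO at 37 °C, 5% CO2.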
FLuc modulator: inhibits or activates purified firefly luciferase, miR-21 counter-screen; P08659; purified FLuc, Km substrates, luminescence inhibition; Potency, µM (top dose mostly 57.5 µM), usual class: inhibitors; 6.9% of 360,000 active; AID 588342; further: nearly all actives have a fitted effect of over 55% in size
Target sequence (P08659 whole entry, looked up): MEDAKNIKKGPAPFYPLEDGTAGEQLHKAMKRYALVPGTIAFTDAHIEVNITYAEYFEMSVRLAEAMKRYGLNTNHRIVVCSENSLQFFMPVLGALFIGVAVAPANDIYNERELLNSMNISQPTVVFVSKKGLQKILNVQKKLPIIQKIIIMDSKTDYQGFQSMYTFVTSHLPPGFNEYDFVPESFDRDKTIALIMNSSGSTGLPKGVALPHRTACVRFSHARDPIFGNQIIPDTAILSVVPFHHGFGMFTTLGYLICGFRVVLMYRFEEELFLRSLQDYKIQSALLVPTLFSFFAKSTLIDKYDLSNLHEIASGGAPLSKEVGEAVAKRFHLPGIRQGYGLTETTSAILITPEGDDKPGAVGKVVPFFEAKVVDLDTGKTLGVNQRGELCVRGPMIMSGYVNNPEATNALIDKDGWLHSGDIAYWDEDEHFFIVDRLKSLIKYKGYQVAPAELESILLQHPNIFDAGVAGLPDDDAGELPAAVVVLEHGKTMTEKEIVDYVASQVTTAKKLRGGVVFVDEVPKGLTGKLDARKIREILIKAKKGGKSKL
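Biochemical qHTS of compounds, final roughly 60 µM downward over six points, against 10 nM purified firefly luciferase using Km concentrations of substrates (10 uM D-luciferin, 10 uM ATP) in Tris acetate pH 7.5 buffer; luminescence output.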
Of the large screens only hits and unclear results are named; the others gave an inactive call. Most compounds without a hit are left out; they make up all but 9.4% or so of the library. The call rests on the fitted dose curve; in most records, active means well fitted curve in the direction sought with a large enough effect; inconclusive means small, poorly fitted or top-dose-only effect, or another doubt; inactive means no such curve, though single readings can be large; an effect the other way counts as inactive or inconclusive.

CC1CCc2sc(C(=O)NCc3ccc(F)cc3)cc2C1 (configuration not stated)	ELG1 DNA repair inconclusive, FLuc modulator inconclusive
CC1CCc2sc(C(=O)NCc3ccccn3)cc2C1 (configuration not stated)	ELG1 genotoxic 18µM, ELG1 DNA repair inconclusive, Rab9 prom act inconclusive, FLuc modulator 19µM (no result: SMN2 splice enh)
CN1/C(=C\C=C2/SC(=S)N(CC(=O)O)C2=O)C(C)(C)c2ccccc21	FLuc modulator 16.9µM
Cc1cc(=O)oc2cc(OCC(=O)c3ccccc3)ccc12	none (no result: SMN2 splice enh)
CCn1c(CN2CCOCC2)nc2cc(NC(=O)c3ccc([N+](=O)[O-])cc3)ccc21	none (no result: SMN2 splice enh, ELG1 genotoxic, NPC1 prom act, ELG1 DNA repair, Rab9 prom act)
CC(C)Cn1c(N)c(C(=O)NCC2CCCO2)c2nc3ccccc3nc21 (configuration not stated)	ELG1 DNA repair 8.91µM
O=C(CCNS(=O)(=O)c1cccc2nsnc12)Nc1ccc(F)cc1	none (no result: ELG1 genotoxic, NPC1 prom act, ELG1 DNA repair, Rab9 prom act)
O=[N+]([O-])c1ccc(Cl)c(S(=O)(=O)Nc2ccc(-c3ccc(N4CCCC4)nn3)cc2)c1	FLuc modulator 21µM (no result: SMN2 splice enh)
COc1ccccc1C(=O)NCC(=O)OCC(=O)c1ccc2c(c1)-c1ccccc1C2	none
CCOC(=O)c1[nH]c2cc(OC)c(OC)cc2c1NC(=O)C(C)N1CCN(Cc2ccccc2)CC1 (configuration not stated)	ELG1 DNA repair 9.2µM
O=C(NCCCN1CCCC1=O)c1cc2c(s1)CCCCC2	ELG1 genotoxic inconclusive, ELG1 DNA repair inconclusive, Rab9 prom act inconclusive, FLuc modulator 17µM (no result: SMN2 splice enh)
O=C(O)/C=C/C(=O)Nc1ccccc1C(=O)OCC(=O)c1ccc2c(c1)OCCO2	ELG1 DNA repair inconclusive, FLuc modulator 0.19µM
C=CCOc1ccccc1/C=N/NC(=O)c1ccc(Cl)cc1Cl	NPC1 prom act inconclusive, Rab9 prom act inconclusive, FLuc modulator 15µM
Cc1ccc(C)c(NC(=O)C(Sc2cccc[n+]2[O-])c2ccccc2)c1 (configuration not stated)	none
O=C(NCCCN1CCCC1=O)C(=O)Nc1cccc(F)c1	ELG1 genotoxic inconclusive, NPC1 prom act inconclusive, ELG1 DNA repair inconclusive, Rab9 prom act 3.2µM, FLuc modulator 17µM (no result: SMN2 splice enh)
COc1ccc2c(c1)CCc1c(C(=O)NCCN3CCOCC3)noc1-2	none
CN(Cc1ccccc1)C(=O)COC(=O)c1cc([N+](=O)[O-])ccc1N1CCOCC1	none (no result: SMN2 splice enh)
Cc1cccc(NC(=O)CCCc2ccccc2)c1	ELG1 genotoxic inconclusive, NPC1 prom act inconclusive, ELG1 DNA repair inconclusive, Rab9 prom act inconclusive, FLuc modulator 16.9µM (no result: SMN2 splice enh)
CCOC(=O)c1c(C)oc2c1c1c(c3ccccc32)OCN(CCCC(=O)O)C1	ELG1 genotoxic inconclusive, NPC1 prom act inconclusive, ELG1 DNA repair inconclusive, Rab9 prom act inconclusive, FLuc modulator 19µM (no result: SMN2 splice enh)
Cc1cc2ccccn2c1C(=O)c1ccc(F)cc1	none (no result: SMN2 splice enh)
O=C(O)Cc1cn(-c2ccccc2)nc1-c1ccccc1	none
CN1CCC(N(C)C(=O)/C(C#N)=C/c2ccc(OC(F)F)cc2)CC1	none (no result: SMN2 splice enh)
COc1ccc(CCNc2nc(-c3ccc(NC(C)=O)cc3)cs2)cc1OC	ELG1 DNA repair inconclusive, FLuc modulator inconclusive
O=C(CCCCCn1c(=O)c2sccc2n(CC(=O)Nc2cc(C(F)(F)F)ccc2Cl)c1=O)NCc1ccccc1Cl	none (no result: ELG1 genotoxic, NPC1 prom act, ELG1 DNA repair, Rab9 prom act)
Cc1cc(C)c2c(=O)nc(SCc3ccccc3C)n(C3CC3)c2n1	none (no result: SMN2 splice enh, ELG1 genotoxic, NPC1 prom act, ELG1 DNA repair, Rab9 prom act)
CCCCC[n+]1ccn(C2=C([O-])c3ccccc3C(=O)/C2=N\S(=O)(=O)c2ccccc2)c1	ELG1 DNA repair inconclusive (no result: SMN2 splice enh)
Cc1c(CC(=O)N2CCN(C(=O)C3COc4ccccc4O3)CC2)c(=O)oc2cc(O)c(Cl)cc12 (configuration not stated)	ELG1 DNA repair inconclusive (no result: SMN2 splice enh)
O=C(O)COc1ccc(/C=N/NC(=O)c2cn(-c3ccccc3)nc2-c2ccccc2)cc1	FLuc modulator 4.8µM (no result: SMN2 splice enh)
N#CCc1ccc(NC(=O)Nc2cccc(Cl)c2)cc1	NPC1 prom act inconclusive, FLuc modulator 17µM
O=C(O)CCn1cc(C2CC(c3ccccc3)=NN2c2ccccc2)c(-c2ccccc2)n1 (configuration not stated)	FLuc modulator 19µM
N#Cc1ccccc1NC(=O)C(=O)NCC(c1ccc2c(c1)OCO2)N1CCOCC1 (configuration not stated)	none (no result: SMN2 splice enh, ELG1 genotoxic, NPC1 prom act, ELG1 DNA repair, Rab9 prom act)
COCCn1c(SCc2nc3scc(-c4ccc(Cl)cc4)c3c(=O)[nH]2)nnc1-c1cccc(C)c1	ELG1 DNA repair 23µM (no result: SMN2 splice enh)
Oc1ccccc1-c1cc(-c2ccccc2Cl)[nH]n1	SMN2 splice enh 3.5µM, FLuc modulator 0.67µM (no result: ELG1 genotoxic, NPC1 prom act, ELG1 DNA repair, Rab9 prom act)
C/C(=N/NC(=O)c1ccco1)c1cccc(NC(=O)c2ccc(C)s2)c1	SMN2 splice enh inconclusive, FLuc modulator 4.8µM
c1ccc(CN(CCN(Cc2ccccn2)Cc2ccccn2)Cc2ccccn2)nc1	none (no result: ELG1 genotoxic, NPC1 prom act, ELG1 DNA repair, Rab9 prom act, FLuc modulator)
CCC(=O)Oc1ccc(C(=O)Nc2ccc([N+](=O)[O-])cc2)cc1	SMN2 splice enh 14µM, NPC1 prom act 2.8µM, ELG1 DNA repair inconclusive, Rab9 prom act inconclusive
COc1ccc(C(C(=O)NCc2ccccc2)N(Cc2ccco2)C(=O)c2snc(C(N)=O)c2N)cc1 (configuration not stated)	ELG1 DNA repair 21µM (no result: SMN2 splice enh)
O=C(Nc1ccccc1Cl)Nc1ccccc1Cl	ELG1 DNA repair inconclusive, FLuc modulator inconclusive (no result: SMN2 splice enh)
CCOc1ccc(NC(=O)CN2CCN(Cc3ccccc3)S2(=O)=O)cc1	none (no result: SMN2 splice enh, ELG1 genotoxic, NPC1 prom act, ELG1 DNA repair, Rab9 prom act)
Cc1cccc(Nc2nnc(SCC(=O)NC3CCCc4ccccc43)s2)c1 (configuration not stated)	ELG1 DNA repair inconclusive, FLuc modulator 6.01µM
CCCCC(=O)Nc1ccccc1C(=O)OCC(=O)c1ccc2c(c1)OCCO2	Rab9 prom act inconclusive, FLuc modulator 1.2µM
O=C(Nc1ccccc1)c1cc([N+](=O)[O-])ccc1NCc1cccnc1	ELG1 DNA repair inconclusive (no result: SMN2 splice enh)
CCn1c(SCc2nc3scc(-c4ccccc4)c3c(=O)[nH]2)nnc1-c1cccs1	ELG1 DNA repair inconclusive
Cc1ccc([N+](=O)[O-])cc1N=Nc1c(C)[nH]n(C(N)=S)c1=O	none (no result: SMN2 splice enh)
CC(O)c1nc2ccccc2n1Cc1nnc(-c2ccc(Cl)cc2)o1 (configuration not stated)	ELG1 DNA repair inconclusive, FLuc modulator 16.9µM
C/C(=N\NC(=O)c1ccccc1Cl)c1ccccn1	ELG1 genotoxic 14.6µM, ELG1 DNA repair inconclusive, FLuc modulator 23.9µM (no result: SMN2 splice enh)
O=C(COC(=O)c1cc[n+]([O-])cc1)NC(=O)c1ccc(OC(F)F)cc1	none (no result: SMN2 splice enh, NPC1 prom act, Rab9 prom act, FLuc modulator)
Cc1cccc(C)c1-n1c(C)cc(/C=N/NC(=O)CSc2ncccn2)c1C	ELG1 DNA repair inconclusive, FLuc modulator inconclusive
O=C1C=C(Nc2ccccc2O)c2ccccc2C1=O	ELG1 DNA repair inconclusive
